# Experimental data: PubChem BioAssay (Tox21)
# Records with an inconclusive call do not appear. A call without a number means that no potency is given here. Values without a mark were called inactive. Calls of active or inactive are those of the source. Unless noted, the call rests on the fitted dose curve; in most records, active means well fitted curve in the direction sought with a large enough effect in the repeat runs; inconclusive means weak or mixed curves; inactive means no such curve, though single readings can be large; an effect the other way counts as inactive or inconclusive.
# Key:
# [1] = qHTS assay to identify small molecule that activate the aryl hydrocarbon receptor (AhR) signaling pathway - cell viability counter screen (AID 743086); further: nearly all actives have a fitted effect of over 45% in size; further: potency means the concentration at half of the fitted maximal effect
# Procedure, shortened: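 HepG2-AhR-luc (HG2L7.5c1) cells, 4000/well, were preincubated 5 h at 37C, exposed to compound in qHTS format for 24 hr at 37C, then given CellTiter-Fluor for 30 min; viability was read as fluorescence in the reporter wells.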
# [2] = qHTS assay to identify small molecule antagonists of the peroxisome proliferator-activated receptor gamma (PPARg) signaling pathway - cell viability counter screen (AID 743194); further: nearly all actives have a fitted effect of over 55% in size
# Procedure, shortened: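 PPARg-UAS-bla HEK293H cells were plated, rested 5 h at 37 C, then treated with compounds plus rosiglitazone (50 nM final) for 17 h at 37 C; viability was then read by CellTiter-Glo luminescence after 30 min at room temperature.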
# [3] = qHTS assay for small molecule agonists of the antioxidant response element (ARE) signaling pathway (AID 743202; active means well fitted activation curve with a large enough effect in the signal ratio in the repeat runs, not every such curve was filed as active; the % refers to the signal ratio; further: potency means the concentration at half of the fitted maximal effect)
# Procedure, shortened: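 Following a 16 h, 37 C exposure of reporter HepG2 cells (ARE-driven beta-lactamase, 2,000 cells/well) to compounds, FRET substrate was applied for 2 h at room temperature and fluorescence intensity recorded.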
# [4] = qHTS assay for small molecule agonists of the antioxidant response element (ARE) signaling pathway - cell viability counter screen (AID 743203; calls by dose curve; further: nearly all actives have a fitted effect of over 55% in size)
# Procedure, shortened: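 ATP content via CellTiter-Glo luminescence served as the viability measure. Cells: ARE-bla HepG2, 2,000 per well. Exposure: 16 hrs, 37C/5% CO2.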
# [5] = qHTS assay for small molecule activators of the heat shock response signaling pathway - cell viability counter screen (AID 743209); further: nearly all actives have a fitted effect of over 50% in size
# Procedure, shortened: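 Compounds dissolved in DMSO were added to overnight-plated HSE-bla HeLa cells and left 5 h at 37 C. Cell viability was quantified by luminescence using CellTiter-Glo.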
# [6] = qHTS assay for small molecule activators of the heat shock response signaling pathway (AID 743210; active means well fitted activation curve with a large enough effect in the signal ratio in the repeat runs, with a control signal flat, not every such curve was filed as active; the % refers to the signal ratio; further: series mostly up to about 63 µM)
# Procedure, shortened: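 Heat shock element–beta-lactamase HeLa reporter cells; qHTS with compounds for 5 h at 37 C; detection by FRET substrate fluorescence after 2.5 h at RT.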
# [7] = qHTS assay to identify small molecule agonists of the peroxisome proliferator-activated receptor delta (PPARd) signaling pathway - cell viability counter screen (AID 743211); further: nearly all actives have a fitted effect of over 55% in size
# Procedure, shortened: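 Read-out: CellTiter-Glo luminescence, 30 min RT, measured in the same wells as the beta-lactamase reporter. Cells: GeneBLAzer PPAR delta UAS-bla HEK293H, 3000 cells/well, compound exposure 17 h at 37C.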
# [8] = qHTS assay to identify small molecule agonists of the farnesoid-X-receptor (FXR) signaling pathway - cell viability counter screen (AID 743218); further: nearly all actives have a fitted effect of over 45% in size
# Procedure, shortened: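 Quantitative HTS counter screen measuring ATP-based viability via CellTiter-Glo luminescence in HEK 293T cells carrying a UAS-driven beta-lactamase reporter, after 16 h compound exposure at 37 C.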
# [9] = qHTS assay to identify small molecule antagonists of the farnesoid-X-receptor (FXR) signaling pathway - cell viability counter screen (AID 743221; active means well fitted cell-killing curve with a large enough effect in the repeat runs, not every such curve was filed as active; further: nearly all actives have a fitted effect of over 50% in size)
# Procedure, shortened: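 HEK 293T FXR-bla cells, 5 h pre-incubation; compound + CDCA 50 uM final, 16 h, 37 C; beta-lactamase FRET read first, then CellTiter-Glo luminescence, 30 min RT.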
# [10] = target: Vitamin D3 receptor (Homo sapiens) (UniProt P11473); assay: qHTS assay to identify small molecule agonists of the vitamin D receptor (VDR) signaling pathway (AID 743222; calls by dose curve)
# Sequence of Vitamin D3 receptor (Homo sapiens) (P11473 whole entry, looked up): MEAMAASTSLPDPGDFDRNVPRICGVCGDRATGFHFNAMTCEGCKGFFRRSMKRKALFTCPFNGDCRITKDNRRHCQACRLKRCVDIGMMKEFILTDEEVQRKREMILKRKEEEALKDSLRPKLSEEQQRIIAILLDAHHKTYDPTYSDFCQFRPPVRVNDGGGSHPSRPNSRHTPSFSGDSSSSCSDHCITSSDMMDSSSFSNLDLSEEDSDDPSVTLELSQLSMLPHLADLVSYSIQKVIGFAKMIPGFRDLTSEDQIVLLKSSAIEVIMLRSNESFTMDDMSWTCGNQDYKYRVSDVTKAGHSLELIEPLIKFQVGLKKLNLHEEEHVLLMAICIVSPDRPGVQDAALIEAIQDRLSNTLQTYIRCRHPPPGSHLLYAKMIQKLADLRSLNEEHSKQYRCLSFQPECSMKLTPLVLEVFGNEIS
# Procedure, shortened: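 Tox21 cell reporter format: VDR-bla line, 16 h compound exposure in 5% CO2 at 37C, then fluorescence intensity after 2 h with LiveBLAzer B/G FRET substrate.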
# [11] = target: Aryl hydrocarbon receptor (Homo sapiens) (UniProt P35869); assay: qHTS assay to identify small molecule that activate the aryl hydrocarbon receptor (AhR) signaling pathway (AID 743085);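 further: HG2L7.5c1 human HepG2 liver cells with stably integrated DRE-driven firefly reporter; series mostly up to about 70 µM; nearly all actives have a fitted effect of over 15% in size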
# Sequence of Aryl hydrocarbon receptor (Homo sapiens) (P35869 whole entry, looked up): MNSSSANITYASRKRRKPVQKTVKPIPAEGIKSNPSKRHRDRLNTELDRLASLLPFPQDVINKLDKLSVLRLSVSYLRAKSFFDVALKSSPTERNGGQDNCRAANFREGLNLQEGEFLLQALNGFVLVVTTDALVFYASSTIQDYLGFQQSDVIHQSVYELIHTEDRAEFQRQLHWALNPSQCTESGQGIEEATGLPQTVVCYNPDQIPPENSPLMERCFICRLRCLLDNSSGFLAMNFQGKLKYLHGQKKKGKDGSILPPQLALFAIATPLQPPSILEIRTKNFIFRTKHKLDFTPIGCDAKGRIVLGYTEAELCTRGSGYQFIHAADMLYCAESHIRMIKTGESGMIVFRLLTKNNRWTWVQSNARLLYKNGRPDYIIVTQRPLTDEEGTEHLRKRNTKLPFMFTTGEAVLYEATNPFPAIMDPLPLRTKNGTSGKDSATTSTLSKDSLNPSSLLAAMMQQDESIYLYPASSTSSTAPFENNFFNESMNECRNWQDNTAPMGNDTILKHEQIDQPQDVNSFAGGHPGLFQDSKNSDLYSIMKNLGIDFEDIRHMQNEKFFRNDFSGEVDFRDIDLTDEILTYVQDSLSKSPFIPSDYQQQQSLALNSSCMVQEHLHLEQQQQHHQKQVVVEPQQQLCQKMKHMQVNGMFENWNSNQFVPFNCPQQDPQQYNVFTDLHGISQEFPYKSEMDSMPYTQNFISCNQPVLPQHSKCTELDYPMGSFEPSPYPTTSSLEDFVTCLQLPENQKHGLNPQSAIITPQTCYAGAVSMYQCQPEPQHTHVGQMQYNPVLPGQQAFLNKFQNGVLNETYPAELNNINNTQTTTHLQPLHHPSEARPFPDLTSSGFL
# Procedure, shortened: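 Luminescence read-out: ONE-Glo reagent, 30 min at room temperature, in HG2L7.5c1 HepG2 reporter cells treated 24 h at 37C. Viability was measured beforehand by CellTiter-Fluor fluorescence after 30 min at 37C.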
# [12] = target: Peroxisome proliferator-activated receptor gamma (Homo sapiens) (UniProt P37231); assay: qHTS assay to identify small molecule agonists of the peroxisome proliferator-activated receptor gamma (PPARg) signaling pathway (AID 743094; active means well fitted activation curve with a large enough effect in the signal ratio in the repeat runs, not every such curve was filed as active; the % refers to the signal ratio)
# Sequence of Peroxisome proliferator-activated receptor gamma (Homo sapiens) (P37231 whole entry, looked up): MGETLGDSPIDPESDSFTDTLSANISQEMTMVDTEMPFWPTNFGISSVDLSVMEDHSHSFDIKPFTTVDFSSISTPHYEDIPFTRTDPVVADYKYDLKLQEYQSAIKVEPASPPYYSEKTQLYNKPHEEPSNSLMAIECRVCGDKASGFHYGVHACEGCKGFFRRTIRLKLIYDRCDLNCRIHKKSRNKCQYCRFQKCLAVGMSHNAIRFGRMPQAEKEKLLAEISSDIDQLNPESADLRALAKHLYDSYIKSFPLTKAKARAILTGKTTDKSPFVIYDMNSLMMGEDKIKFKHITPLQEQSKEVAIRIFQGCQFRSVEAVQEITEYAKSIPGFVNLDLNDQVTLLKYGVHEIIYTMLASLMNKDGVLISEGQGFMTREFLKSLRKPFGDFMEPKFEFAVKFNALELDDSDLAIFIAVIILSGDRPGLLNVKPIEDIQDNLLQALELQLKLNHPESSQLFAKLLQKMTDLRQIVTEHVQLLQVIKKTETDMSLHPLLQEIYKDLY
# Procedure, shortened: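 Agonism was assessed in a beta-lactamase reporter system, HEK293H cells with a stably integrated UAS-bla construct under PPARg control; the 17 h treatment at 37C preceded a 1 h room-temperature FRET substrate read.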
# [13] = target: Peroxisome proliferator-activated receptor gamma (Homo sapiens) (UniProt P37231); assay: qHTS assay to identify small molecule antagonists of the peroxisome proliferator-activated receptor gamma (PPARg) signaling pathway (AID 743191; calls by dose curve; further: series mostly up to about 63 µM; nearly all actives have a fitted effect of over 30% in size)
# Procedure, shortened: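 GeneBLAzer PPARg UAS-bla HEK293H cells carrying a UAS-driven beta-lactamase reporter were plated at 3000 cells/well, preincubated 5 h at 37C, then given compound for 17 h at 37C; LiveBLAzer B/G FRET substrate was read after 1 h at room temperature.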
# [14] = target: Peroxisome proliferator-activated receptor delta (Homo sapiens) (UniProt Q03181); assay: qHTS assay to identify small molecule agonists of the peroxisome proliferator-activated receptor delta (PPARd) signaling pathway (AID 743212; calls by dose curve)
# Sequence of Peroxisome proliferator-activated receptor delta (Homo sapiens) (Q03181 whole entry, looked up): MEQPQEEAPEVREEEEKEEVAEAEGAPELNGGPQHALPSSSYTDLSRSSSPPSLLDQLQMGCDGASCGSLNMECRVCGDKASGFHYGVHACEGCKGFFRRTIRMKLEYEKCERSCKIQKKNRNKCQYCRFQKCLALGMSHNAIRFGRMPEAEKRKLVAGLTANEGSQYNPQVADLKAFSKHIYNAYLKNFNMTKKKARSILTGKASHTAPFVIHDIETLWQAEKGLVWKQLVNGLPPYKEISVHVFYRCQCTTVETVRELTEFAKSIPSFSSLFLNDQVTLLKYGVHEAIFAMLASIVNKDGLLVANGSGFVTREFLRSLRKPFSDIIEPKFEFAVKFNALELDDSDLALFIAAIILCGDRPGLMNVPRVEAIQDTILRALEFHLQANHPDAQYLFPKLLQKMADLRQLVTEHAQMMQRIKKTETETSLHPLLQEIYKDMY
# Procedure, shortened: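 Beta-lactamase reporter read by fluorescence (LiveBLAzer B/G FRET, 2 h, room temperature). Test agents, in DMSO, incubated at 37 C with PPARd-bla HEK293H cells.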
# [15] = target: Bile acid receptor (Homo sapiens) (UniProt Q96RI1); assay: qHTS assay to identify small molecule antagonists of the farnesoid-X-receptor (FXR) signaling pathway (AID 743217; active means well fitted inhibition curve with a large enough effect in the signal ratio in the repeat runs, not every such curve was filed as active; the % refers to the signal ratio)
# Sequence of Bile acid receptor (Homo sapiens) (Q96RI1 whole entry, looked up): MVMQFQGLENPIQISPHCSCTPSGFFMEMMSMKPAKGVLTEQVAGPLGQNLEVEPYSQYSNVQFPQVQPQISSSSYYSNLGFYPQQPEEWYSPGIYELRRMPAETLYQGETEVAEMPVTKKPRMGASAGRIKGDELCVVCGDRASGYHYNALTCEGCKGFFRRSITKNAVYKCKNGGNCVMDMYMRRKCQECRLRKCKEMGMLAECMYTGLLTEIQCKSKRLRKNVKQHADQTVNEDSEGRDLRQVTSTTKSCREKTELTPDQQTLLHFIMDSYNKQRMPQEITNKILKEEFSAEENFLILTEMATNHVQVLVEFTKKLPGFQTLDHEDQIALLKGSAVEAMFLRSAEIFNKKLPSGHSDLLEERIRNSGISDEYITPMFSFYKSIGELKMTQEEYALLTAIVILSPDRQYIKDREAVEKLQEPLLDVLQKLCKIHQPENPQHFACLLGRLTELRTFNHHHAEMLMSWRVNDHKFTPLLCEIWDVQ
# Procedure, shortened: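 Test compounds are pin-transferred onto FXR-bla HEK 293T cells, then chenodeoxycholic acid is added at 50 uM final. After 16 h at 37 °C, LiveBLAzer B/G substrate is applied for 2 h at room temperature and fluorescence read.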
# [16] = target: Bile acid receptor (Homo sapiens) (UniProt Q96RI1); assay: qHTS assay to identify small molecule agonists of the farnesoid-X-receptor (FXR) signaling pathway (AID 743220; active means well fitted activation curve with a large enough effect in the signal ratio in the repeat runs, not every such curve was filed as active; the % refers to the signal ratio)
# Procedure, shortened: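 FXR-UAS-bla HEK 293T cells carrying a UAS-driven beta-lactamase reporter were plated for 5 h at 37C/5% CO2, then exposed to DMSO-dissolved Tox21 10K compounds for 16 h at 37C. A LiveBLAzer B/G FRET substrate was loaded for 2 h at room temperature before fluorescence reading.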
# [17] = target: Vitamin D3 receptor (Homo sapiens) (UniProt P11473); assay: qHTS assay to identify small molecule antagonists of the vitamin D receptor (VDR) signaling pathway (AID 743223; active means well fitted inhibition curve with a large enough effect in the signal ratio in the repeat runs, not every such curve was filed as active; the % refers to the signal ratio)
# Procedure, shortened: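 Beta-lactamase reporter read-out: FRET substrate fluorescence after 2 h at room temperature, following 16 h exposure of VDR-bla cells to test compound plus 3 nM (final) 1alpha,25-dihydroxyvitamin D3 agonist at 37C.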
# [18] = qHTS assay to identify small molecule antagonists of the peroxisome proliferator-activated receptor delta (PPARd) signaling pathway - cell viability counter screen (AID 743213); further: nearly all actives have a fitted effect of over 50% in size
# Procedure, shortened: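 Same-well viability: cells pre-incubated 5 h, dosed with compound plus 300 nM L165041, kept 17 h at 37 C, FRET substrate 2 h RT, then CellTiter-Glo 30 min RT and luminescence.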
# [19] = target: Peroxisome proliferator-activated receptor delta (Homo sapiens) (UniProt Q03181); assay: qHTS assay to identify small molecule antagonists of the peroxisome proliferator-activated receptor delta (PPARd) signaling pathway (AID 743215; active means well fitted inhibition curve with a large enough effect in the signal ratio in the repeat runs, not every such curve was filed as active; the % refers to the signal ratio;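 further: cells stimulated with agonist L165041 at 300 nM final during compound exposure; series mostly up to about 62 µM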)
# Procedure, shortened: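 Here, a reporter line (HEK293H, beta-lactamase under a UAS) measures PPARd signaling. Compounds are tested against agonist L165041 at 300 nM final concentration over 17 h at 37 C, with fluorescence read after substrate.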
# [20] = qHTS assay to identify aromatase inhibitors - cell viability counter screen (AID 743084);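 further: cells stimulated with testosterone during compound exposure; nearly all actives have a fitted effect of over 55% in size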
SMILES,Potency [1],outcome [2],Potency [3],outcome [4],outcome [5],outcome [6],outcome [7],Potency [8],outcome [9],outcome [10],Potency [11],outcome [12],Potency [13],outcome [14],Potency [15],Potency [16],outcome [17],outcome [18],outcome [19],Potency [20]
COc1ccc2c(c1OC)C(=O)O[C@@H]2[C@H]1c2c(cc3c(c2OC)OCO3)CCN1C,29.8 µM (active),inactive,inactive,inactive,inactive,inactive,inactive,inactive,inactive,inactive,–,–,–,–,–,–,–,–,–,–
CCCOC(=O)C(C)O (centres undefined),inactive,inactive,inactive,inactive,inactive,–,–,inactive,inactive,–,inactive,inactive,inactive,inactive,inactive,inactive,inactive,–,–,–
Cc1cccc(OCC(O)CNC(C)(C)C)c1C (centres undefined),–,inactive,–,inactive,inactive,inactive,inactive,inactive,–,inactive,–,–,inactive,–,–,–,inactive,inactive,–,–
Cc1ccccc1C(=O)Nc1ccc(C(=O)N2CCCC(N(C)C)c3ccccc32)cc1 (centres undefined),–,inactive,–,inactive,inactive,inactive,inactive,inactive,inactive,inactive,–,–,–,–,–,inactive,–,inactive,–,–
CCn1ccc(NS(=O)(=O)c2ccc(N)cc2)nc1=O,–,inactive,–,inactive,inactive,inactive,inactive,inactive,inactive,inactive,–,–,–,inactive,–,–,–,inactive,inactive,–
O=C(CCN1CCN(CCO)CC1)N1c2ccccc2Sc2ccc(C(F)(F)F)cc21,21.1 µM (active),inactive,–,inactive,inactive,–,inactive,–,–,inactive,–,inactive,inactive,inactive,–,–,inactive,inactive,inactive,–
C=CC(OCC)OCC,inactive,inactive,34 µM (active),inactive,inactive,inactive,inactive,inactive,inactive,inactive,–,inactive,–,inactive,–,–,inactive,inactive,inactive,–
O=C(O)Cc1ccc(Cl)cc1Cl,–,inactive,inactive,inactive,inactive,inactive,inactive,inactive,–,inactive,–,inactive,inactive,inactive,–,–,inactive,–,inactive,inactive
COc1cc2c(cc1OC)C(=O)CC2,–,inactive,inactive,inactive,inactive,inactive,inactive,inactive,inactive,inactive,–,–,inactive,inactive,–,–,inactive,inactive,inactive,–
COc1ccc2nc(SCc3ncc(C)c(OC)c3C)[nH]c2c1,–,inactive,inactive,inactive,inactive,–,inactive,inactive,inactive,inactive,–,–,inactive,inactive,–,–,–,inactive,inactive,–
O=C1CC(c2ccc(Cl)cc2)CC(=O)N1,–,inactive,inactive,–,inactive,inactive,inactive,inactive,inactive,inactive,–,–,inactive,–,inactive,inactive,inactive,–,inactive,–
CC(C)CCCCOC(=O)c1ccccc1C(=O)OCCCCC(C)C,inactive,inactive,inactive,inactive,inactive,inactive,inactive,inactive,–,–,inactive,inactive,inactive,inactive,–,–,–,inactive,inactive,–
COc1cc(N)ccc1C,inactive,–,–,inactive,inactive,inactive,inactive,inactive,inactive,inactive,–,–,–,inactive,–,inactive,inactive,inactive,inactive,–
CCC(C)NC(N)=O (centres undefined),inactive,inactive,inactive,inactive,inactive,inactive,inactive,inactive,inactive,inactive,–,inactive,–,inactive,–,–,inactive,inactive,inactive,–
Cc1[nH]cnc1-c1ccc(Cl)cc1,–,–,inactive,inactive,inactive,inactive,–,inactive,inactive,–,–,–,inactive,inactive,–,–,–,inactive,inactive,–
O=C(NCC(O)CO)c1c(I)c(C(=O)NCC(O)CO)c(I)c(N(CCO)C(=O)CO)c1I (centres undefined),inactive,inactive,–,inactive,inactive,inactive,inactive,–,inactive,inactive,–,–,–,–,–,inactive,–,–,–,–
CN(CCOc1ccc(NS(C)(=O)=O)cc1)CCc1ccc(NS(C)(=O)=O)cc1,inactive,inactive,inactive,inactive,inactive,inactive,inactive,inactive,inactive,–,–,inactive,–,–,–,inactive,–,inactive,inactive,–
